Source: PubChem BioAssay
An excerpt weighted towards active compounds, which were near 3.2% of everything screened.
Mtb betalactam: beta-lactam sensitization of Mtb H37Rv, H37Rv | 330,000 tested, 0.27% active | inhibition, % at 25 µM | AID 434955, 2010 | M. tuberculosis H37Rv growth with meropenem, percent inhibition; call rule not given here;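 note: growth measured after seven days incubation then overnight dye step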
Rv3671c protease: Rv3671c serine protease inhibitors, primary screen, biochemical, fluorescence polarization, M. tuberculosis H37Rv; inhibition, % at 5.96 µM; 320,000 tested, 0.048% active; in the data active = inhibition above about 38%;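 note: extracellular domain of Rv3671c used as enzyme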
FBA Mtb inh: Mtb FBA enzyme inhibitors, primary screen, biochemical, fluorescence, strain H37Rv; 360,000 tested, 2.3% active; purified M. tuberculosis FBA, fluorescence read-out; Fructose-bisphosphate aldolase (Mycobacterium tuberculosis (strain ATCC 25618 / H37Rv)), …; AID 588726, 2011; inhibition, % at 1 µM; in the data active = inhibition above about 27%
Target sequence (P9WQA3 whole entry, looked up): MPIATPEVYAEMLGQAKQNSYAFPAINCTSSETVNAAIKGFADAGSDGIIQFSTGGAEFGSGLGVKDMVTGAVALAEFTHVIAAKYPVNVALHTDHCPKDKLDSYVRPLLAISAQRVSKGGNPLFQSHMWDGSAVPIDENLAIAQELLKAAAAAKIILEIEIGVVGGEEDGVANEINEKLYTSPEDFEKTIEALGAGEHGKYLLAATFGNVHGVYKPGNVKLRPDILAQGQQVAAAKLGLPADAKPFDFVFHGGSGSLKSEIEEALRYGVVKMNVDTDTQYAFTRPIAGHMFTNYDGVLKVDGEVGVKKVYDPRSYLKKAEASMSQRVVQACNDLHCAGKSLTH
UGM FP inh: M. tuberculosis UGM enzyme inhibitors, primary screen, biochemical, fluorescence polarization, single point. purified UGM, fluorescence polarization probe displacement. inhibition, % at 10 µM. 320,000 tested, 0.06% active. AID 504406, 2011; in the data active = inhibition above about 10%, passing the limit was not always enough; inconclusive = no clear call, values can overlap the other calls
GDH-TPI counter: GDH-TPI coupling enzyme inhibitors, primary screen, artefact control for M. tuberculosis FBA inhibitor project, biochemical, absorbance, full deck; inhibition, % at 4.8 µM; 360,000 tested, 1.2% active; AID 588335, 2011; GDH-TPI coupled enzyme counterscreen, NADH absorbance; in the data active = inhibition above about 30%
PriA SSB inh: inhibitors of Klebsiella pneumoniae PriA binding to SSB C-terminal tail, primary screen, biochemical, AlphaScreen; AID 1272365, 2023; inhibition, % at 33 µM; AlphaScreen SSBct-PriA binding, biotinylated peptide; PriA–SSB C-terminal tail interaction (Klebsiella pneumoniae); 430,000 tested, 0.6% active; in the data active = inhibition mostly above about 37%, no sharp cut-off; inactive = mostly below about 20%
Numbers stand for hits; - = inactive; ? = inconclusive; . = not tested or not shown; + = active, no number; ! = repeats disagree.

SMILES	Mtb betalactam	Rv3671c protease	FBA Mtb inh	UGM FP inh	GDH-TPI counter	PriA SSB inh
Oc1ccc(/C=N/NC(=S)Nc2cccnc2)cc1	-	-	-	-	36	.
C/C(=N\NC(=O)c1ccc(N/N=C(\C)c2ccncc2)cc1)c1ccncc1	-	-	-	-	31	.
COc1ccc(NC(=O)Cn2ncn3nc(-c4ccccc4)cc3c2=O)cc1OC	.	.	.	.	.	-
COc1ccc(C2=Nn3c(nnc3-c3ccco3)SC2)cc1OC	-	-	-	-	37	-
Cc1cn2nnc(C(=O)N3CC(=O)N(CCc4ccccc4)C(=O)C3)c2c(=O)[nH]1	.	.	.	.	.	-
COC(=O)Cc1c(C)c2ccc(O)c(CNCc3ccc(OC)c(OC)c3)c2oc1=O	-	.	+	-	-	-
CC(C)c1cc(=O)[nH]c(-n2nc(-c3cccs3)cc2NC(=O)/C=C\c2ccc3c(c2)OCO3)n1	.	.	.	.	.	-
CS(=O)(=O)N(CC(=O)NN=Cc1ccco1)c1ccccc1Br	.	.	.	.	.	-
O=C1c2ccccc2-c2cccc3cccc1c23	.	.	-	.	-	-
Cc1cc(S(=O)(=O)Nc2ccc3c(c2)CN(C(=O)c2ccco2)CC3)ccc1F	.	.	.	.	.	-
O=C1OCCN1C(=O)[C@H]1[C@H](c2ccc([N+](=O)[O-])cc2)C(c2cccc(Cl)c2)=NN1c1ccc(Br)cc1	.	.	-	.	-	-
COc1ccc(C)cc1NCc1ccc([N+](=O)[O-])cc1	-	-	-	-	-	40
O=C(COc1ccc2ccc(=O)oc2c1)Nc1ccc(CCO)cc1	-	-	-	-	-	-
Cc1cc2c(cc1C)NC(CC(=O)Nc1ccc(OC(F)(F)C(F)Cl)cc1)C(=O)N2 (centres undefined)	.	.	.	.	.	-
O=C(O)c1cc(I)ccn1	.	.	.	.	.	67
Cc1nc2nc(-c3cccs3)[nH]c2cc1Br	-	-	-	-	53	-
CCCSc1nc(N)c2c3c(sc2n1)CN(C)CC3	-	-	41	-	-	-
CN(C)CCCN(C(=O)c1cc2ccccc2oc1=O)c1nc2ccc(F)cc2s1	-	-	-	.	-	-
CCCc1cc(C(=O)Cc2ccc(F)cc2)c(O)cc1O	-	-	-	-	32	-
O=C(Nc1c(C(=O)Nc2ccccc2)cnn1-c1ccccc1)c1ccco1	-	-	-	-	-	-
CC1=CN2C(=N)/C(=C/c3ccco3)C(=O)N=C2S1	-	-	-	-	33.2	-
Cc1ccc2c(COC(=O)CNS(=O)(=O)c3ccccc3)cc(=O)oc2c1	-	-	-	-	-	-
NC1=NC(=O)C(=Cc2ccccc2)S1	.	.	-	.	31.0	-
O=S(=O)(C1CCCCC1)N1CCC(c2cccs2)CC1	.	.	.	.	.	-
CC(=NNC(=O)COc1cc(C)ccc1C(C)C)C(=O)O	.	.	.	.	.	-
SMILES	Mtb betalactam	Rv3671c protease	FBA Mtb inh	UGM FP inh	GDH-TPI counter	PriA SSB inh
CC1(C)COc2ccc(NC(=O)COc3ccccc3F)cc2NC1=O	.	.	.	.	.	-
CC(=O)N1CCN(S(=O)(=O)c2cccc(C(=O)NNC(=O)Cn3nc(C)cc3C)c2)CC1	-	-	-	10	-	-
N#Cc1nc(-c2ccccc2Cl)oc1N1CCCCCC1	.	.	.	.	.	94.2
COc1ccc2c(c1)[nH]c1c(=O)n(CCCN3CCOCC3)cnc12	-	-	-	-	-	-
Cc1cc(NN=Cc2ccc(O)cc2)nc(NS(=O)(=O)c2ccccc2)n1	.	.	.	.	.	-
c1ccc2c(c1)cc1ccc3cccc4ccc2c1c34	.	.	34	.	-	-
CCOC(=O)/C(C#N)=C1/C=CN(Cc2ccccc2)C=N1	-	-	-	-	48.3	-
CN(N)C(=S)NCc1ccccc1	?	-	+	-	-	-
Clc1ccc(C2=C3CCCCn4c(-c5ccccc5)c[n+](c43)C2)cc1	-	-	-	-	-	-
COc1ccc(-c2cc(C(=O)OCC(=O)c3c(N)n(C)c(=O)n(C)c3=O)c3ccccc3n2)cc1	-	-	-	-	-	-
O=C(CSc1cccc2cccnc12)N/N=C/c1ccc(O)cc1	-	-	-	-	46.8	-
Cc1cccn2c(=O)c3cc(C(=O)NC4CCCC4)c(=N)n(CCCN4CCOCC4)c3nc12	-	-	141.0	-	-	-
CCOC(=O)C(=CNc1ccc(Oc2cccnc2)nc1)C(=O)OCC	-	-	-	-	36	-
Cc1c(CC(=O)N2CCC(C(N)=O)CC2)c(=O)oc2cc3c(cc12)CCC1(CCCCC1)O3	-	-	+	-	-	-
COc1ccc(CCC(=O)NCC#CCN(C(C)C)C(C)C)cc1	.	.	.	.	.	-
Cc1ccc(OCC(=O)N/N=C\c2c(C)n(C)c3ccccc23)c([N+](=O)[O-])c1	?	-	-	-	31.5	.
O=C(/C=C/c1ccccc1)Nc1nc(-c2ccncc2)cs1	-	-	-	-	38	-
C=CC[n+]1c(C)csc1Nc1cccc(Br)c1	-	-	-	-	-	61
COc1cccc(-c2cc3nc(-c4ccccc4)cc(=O)n3[nH]2)c1	-	-	84	-	-	-
C=CCN1C(=O)C(CC(=O)O)SC1=Nc1ccc(N=Nc2ccccc2)cc1 (centres undefined)	-	-	-	-	63	-
O=C(CCS(=O)(=O)c1ccc(F)cc1)Nc1ccc([N+](=O)[O-])cc1	.	.	.	.	.	-
O=C(CCc1ccccc1)NNC(=O)c1ccccc1C(=O)O	-	-	-	-	-	-
c1coc(-c2nc3nc4ccccc4nc3n2CC2CCCO2)c1 (centres undefined)	-	-	+	-	-	-
CCCCn1c(O)c(C=CC=Nc2ccccc2)c(=O)[nH]c1=O	.	.	.	.	.	-
CCN(CC)c1ccc(/C=C2\C(=O)NC(=O)N(Cc3ccco3)C2=O)cc1	-	-	-	-	31.4	-
SMILES	Mtb betalactam	Rv3671c protease	FBA Mtb inh	UGM FP inh	GDH-TPI counter	PriA SSB inh
COc1cc(NC(=O)N2CCC(c3nnc(C4CC4)s3)CC2)cc(OC)c1OC	.	.	.	.	.	-
CN(C)c1ccc(C#Cc2ccc3cc(CCCO)oc(=O)c3c2)cc1	-	-	-	-	-	-
COc1ccc(CC(NC(C)=O)C(=O)NC2CCN(c3nc(C)cc(C)c3C#N)CC2)c(OC)c1 (centres undefined)	-	-	-	-	-	-
CCCS(=O)(=O)Nc1ccc(OC)c(N2CCCCC2=O)c1	.	.	.	.	.	-
CCOc1cc(/C=C2/NC(=O)N(Cc3ccccc3F)C2=O)ccc1O	-	-	-	-	40.4	-
O=C(O)c1cc(-c2cc(C(=O)O)c3ccccc3n2)ccc1O	.	.	-	.	33.5	-
CS(=O)(=O)Nc1ccc(-c2cccc3nccn23)cc1	.	.	162	.	-	.
O=S(=O)(Nc1ccc(-c2ccc3nnc(-c4cccs4)n3n2)cc1)c1ccccc1	.	.	.	.	.	-
O=C(CSc1ccc(-c2nc(-c3ccccc3)no2)cn1)NCc1ccccc1	.	.	.	.	.	-
Cc1ccc(Cl)c2sc(NC(=O)CCS(=O)(=O)c3ccc(F)cc3)nc12	.	.	.	.	.	-
CCCCc1c(O)nc2ccccn2c1=O	-	-	-	-	-	-
Nc1nc(N)c2nc(-c3ccccc3)c(N)nc2n1	-	-	.	.	33	-
CCN(CC)CCNC(=O)c1cc2cc3ccc(OC)cc3nc2o1	-	-	+	-	-	-
CCS(=O)(=O)Nc1ccsc1-c1nc(C2CC2)no1	.	.	.	.	.	-
O=C(Nc1nnc(-c2cccnc2)s1)c1cccs1	-	-	-	-	42	-
